High-throughput results deposited in PubChem by National Center for Advancing Translational Sciences (NCATS).
An excerpt weighted towards active compounds, which were near 19% of everything screened.
HT1080 IDH1KD tx: kills HT-1080 cells with IDH1 knockdown; AID 686971; HT-1080 IDH1 knockdown viability, ATP luminescence, 48 h; 2% of 360,000 active; Potency, µM (top dose mostly 46.1 µM), for the others: top-dose activity, negative = toxicity, actives largely listed as cytotoxic;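 further: potency means the concentration at half of the fitted maximal effect; 0% = DMSO wells and -100% = cell-free medium wells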
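IDH1KD HT-1080 cells, 750/well, RPMI + 5% FBS; compound pinned after 2 h settling; 48 h, 37 °C; CellTiter-Glo luminescence; % activity normalised to DMSO and no-cell wells; curves fitted, classed by r2 and efficacy.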
HT1080NT lethal: kills 2HG-producing HT-1080-NT fibrosarcoma cells. HT-1080-NT fibrosarcoma viability, CellTiter-Glo ATP luminescence, 48 h. Potency, µM (highest dose often 46.1 µM), for inactives: at the top dose activity, negative = less viability, hits mostly cytotoxic. 1.6% of 360,000 active. AID 686970;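 further: NT is the 2HG producing partner of a matched IDH1 knockdown line; potency means the concentration at half of the fitted maximal effect; 0% = DMSO-treated cells and -100% = media-only wells without cells; nearly all actives have a fitted effect of over 55% in size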
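Luminescent CellTiter-Glo readout after 48 hours of compound exposure at 37 degrees C defined viability of HT-1080-NT cells. Activity was normalized to DMSO wells and cell-free media wells; concentration-response curves were fitted and assigned curve classes.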
DT40 TDP1 no CPT: qHTS for Inhibitors of human tyrosyl-DNA phosphodiesterase 1 (TDP1): qHTS in cells in absence of CPT. DT40 Tdp1-/- hTDP1 cells, no CPT, ATP luminescence, 48 h. Potency, µM (doses to about 46.2 µM), inactives show at the top dose activity change, negative = growth inhibition, actives largely listed as inhibitors. 15% of 420,000 active. AID 686978, 2013; further: potency means the concentration at half of the fitted maximal effect; nearly all actives have a fitted effect of over 55% in size
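Luminescent ATP content (CellTiter-Glo) served as the growth readout. Knockout chicken DT40 cells expressing human TDP1 were exposed to compounds without camptothecin for a minimum 48 hr at 37 °C.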
TDP1 cell CPT: DT40-hTDP1 cell growth loss with CPT; 12% of 420,000 active; chicken DT40 Tdp1-/-;hTDP1 cells + 20 nM CPT, ATP luminescence, 48 h; Potency, µM (series often up to 46.2 µM), for the others: at the top dose activity change, negative = growth inhibition, most hits filed as inhibitors; further: potency means the concentration at half of the fitted maximal effect; nearly all actives have a fitted effect of over 55% in size
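Chicken DT40 Tdp1-/- cells stably complemented with human TDP1 were seeded at 400 cells/well in medium containing 20 nM camptothecin, exposed to pin-transferred compounds, and grown at 37 °C for at least 48 hr. Viability was read as ATP luminescence.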
IL1B secr inh: inhibitors of inflammasome signaling (IL-1 beta secretion). THP-1 LPS/ATP IL-1B secretion, AlphaLISA, 16 h; active compounds read low. activity change, % at 57.5 µM. 4.7% of 360,000 active; in the data active means activity change below about -50%; inconclusive means mostly about -30% to -49%
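Secreted IL-1B measured by AlphaLISA bead assay after 16 h compound exposure of THP-1 cells; compounds (final up to 57.5 uM) added 1 h before LPS (250 ng/mL) and ATP (1.25 mM) stimulation; lower signal means less secretion.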
The depositor's hits bear a star; [ ] = dose if it differs, or a comment. Unless noted, the call rests on the fitted dose curve; in most records, active means well fitted curve in the direction sought with a large enough effect; inconclusive means small, poorly fitted or top-dose-only effect, or another doubt; inactive means no such curve, though single readings can be large; an effect the other way counts as inactive or inconclusive. Unless noted, on the % scale 0 is the no-effect control and ±100 the full control effect.

What do the screens show for `COc1ccccc1NC(=O)Nc1nc(C(N)Cc2ccc(C(F)(F)F)cc2)cs1` (stereo unspecified)?
DT40 TDP1 no CPT: 15µM*; TDP1 cell CPT: 13µM*; IL1B secr inh: 0

Results for Clc1ccc(NN(Cc2ccncc2)c2ccc(Cl)cc2)cc1 ?
HT1080 IDH1KD tx: -18%; HT1080NT lethal: inconclusive; DT40 TDP1 no CPT: inconclusive; TDP1 cell CPT: -35%; IL1B secr inh: -23

What do the screens show for `COc1ccccc1NC(=O)CN(c1ccccc1C)S(C)(=O)=O`?
HT1080 IDH1KD tx: -1%; HT1080NT lethal: 0%; DT40 TDP1 no CPT: -4%; TDP1 cell CPT: 3%; IL1B secr inh: 10

Results for C=CCn1c(SCC(=O)Nc2cccc(S(N)(=O)=O)c2)nnc1C1CCCCC1 ?
HT1080 IDH1KD tx: -1%; HT1080NT lethal: 3%; DT40 TDP1 no CPT: -2%; TDP1 cell CPT: -21%; IL1B secr inh: 16

What do the screens show for `CCN=c1scc(-c2ccc(F)cc2)n1/N=C/c1ccccn1`?
HT1080 IDH1KD tx: inconclusive; HT1080NT lethal: -2%; DT40 TDP1 no CPT: 16µM*; TDP1 cell CPT: inconclusive; IL1B secr inh: -51*

What do the screens show for `COCCn1c(=O)c(-c2ccc(Cl)cc2)nc2cnc(OC)nc21`?
DT40 TDP1 no CPT: inconclusive; TDP1 cell CPT: 6%

What do the screens show for `COc1cc(C(C)=O)ccc1Oc1ncnc2c1cnn2-c1ccc(C)c(C)c1`?
HT1080 IDH1KD tx: 7%; HT1080NT lethal: 0%; DT40 TDP1 no CPT: 15µM*; TDP1 cell CPT: 12µM*; IL1B secr inh: -13

Results for Cc1cccc(OCC(=O)N(Cc2ccc(N(C)C)cc2)C2CCS(=O)(=O)C2)c1 (stereo unspecified) ?
HT1080 IDH1KD tx: 2%; HT1080NT lethal: 0%; DT40 TDP1 no CPT: -17%; TDP1 cell CPT: -13%; IL1B secr inh: -50*

Results for OC[C@H]1O[C@@H](c2nc(-c3cccc4ccccc34)no2)[C@H](O)[C@@H]1O ?
HT1080 IDH1KD tx: -16%; HT1080NT lethal: inconclusive; DT40 TDP1 no CPT: 15µM*; TDP1 cell CPT: inconclusive; IL1B secr inh: -68*

What do the screens show for `COc1cccc(O)c1CN1CCC(C(=O)Nc2ccc(Oc3cccnc3)cc2)CC1`?
HT1080 IDH1KD tx: -29%; HT1080NT lethal: -15%; DT40 TDP1 no CPT: 13µM*; TDP1 cell CPT: 21µM*; IL1B secr inh: 5

What do the screens show for `O=C(CCNc1ccc(Br)cc1)c1cccc([N+](=O)[O-])c1`?
HT1080 IDH1KD tx: inconclusive; HT1080NT lethal: 23µM*; DT40 TDP1 no CPT: 18µM*; TDP1 cell CPT: 15µM*; IL1B secr inh: -16

How did c1ccc(Cn2nnnc2C(c2cccnc2)N2CCN(c3ccccc3)CC2)cc1 (stereo unspecified) do in these assays?
HT1080 IDH1KD tx: -1%[9.24 µM]; HT1080NT lethal: -25%; DT40 TDP1 no CPT: 23µM*; TDP1 cell CPT: 21µM*; IL1B secr inh: -2

What do the screens show for `COCCCn1c(SCc2ccccc2)nc2cc(OC)c(OC)cc2c1=N`?
HT1080 IDH1KD tx: -29%; HT1080NT lethal: -29%; DT40 TDP1 no CPT: inconclusive; TDP1 cell CPT: 23µM*; IL1B secr inh: -10

What do the screens show for `CN(C)c1ccc(/C=N/Nc2nncc3ccccc23)cc1`?
HT1080 IDH1KD tx: 1%; HT1080NT lethal: 4%; DT40 TDP1 no CPT: 13µM*; TDP1 cell CPT: inconclusive; IL1B secr inh: 54

What do the screens show for `CCOc1ccc(OCC)c(NC(=O)CN2CCC(NC(=O)c3cccc(F)c3)CC2)c1`?
HT1080 IDH1KD tx: -24%; HT1080NT lethal: -24%; DT40 TDP1 no CPT: 16µM*; TDP1 cell CPT: 23µM*; IL1B secr inh: -12

How did CC(=O)C(CC(=O)N1CCCc2ccccc21)C(=O)Nc1ccc(F)cc1 (stereo unspecified) do in these assays?
HT1080 IDH1KD tx: -1%; HT1080NT lethal: -8%; DT40 TDP1 no CPT: -15%; TDP1 cell CPT: -26%; IL1B secr inh: 35

Results for Cc1ccc(C)c2sc(NC(=O)c3ccc(S(=O)(=O)N4CCC(C)CC4)cc3)nc12 ?
DT40 TDP1 no CPT: 16µM*; TDP1 cell CPT: inconclusive

How did Cc1cc(NC(=O)c2cn(C3CCCCC3)c(=O)c3c2c2ccccc2n3C)no1 do in these assays?
HT1080 IDH1KD tx: -3%; HT1080NT lethal: -1%; DT40 TDP1 no CPT: 23µM*; TDP1 cell CPT: inconclusive; IL1B secr inh: -3

Results for CCN(c1ccccc1)S(=O)(=O)c1c(-c2ccc(C)cc2)csc1C(=O)OC ?
DT40 TDP1 no CPT: 15µM*; TDP1 cell CPT: 18µM*

How did COC(=O)c1ccccc1NC(=O)CSc1nc2sc3c(c2c(=O)[nH]1)CCCC3 do in these assays?
DT40 TDP1 no CPT: 9.2µM*; TDP1 cell CPT: 12µM*

How did Cc1ccc(OCC(=O)Nc2ccccc2C(=O)OCc2cc(=O)n3c(C)csc3n2)cc1 do in these assays?
DT40 TDP1 no CPT: 21µM*; TDP1 cell CPT: 16µM*

What do the screens show for `O=C(Cc1ccc(Cl)cc1)NCC(=O)N1CCN(c2ccccc2)CC1`?
HT1080 IDH1KD tx: inconclusive; HT1080NT lethal: inconclusive; DT40 TDP1 no CPT: 23µM*; TDP1 cell CPT: 29µM*; IL1B secr inh: 0

What do the screens show for `CC(C)CC(COCc1cccc(Cl)c1)N1CCN(C(=O)c2cccc(C(F)(F)F)c2)CCC1=O` (stereo unspecified)?
HT1080 IDH1KD tx: -23%; HT1080NT lethal: -26%; DT40 TDP1 no CPT: inconclusive; TDP1 cell CPT: inconclusive; IL1B secr inh: -16

Results for Cc1ccc(NC(=O)c2ccc3c(c2)CCN3S(C)(=O)=O)cc1C ?
HT1080 IDH1KD tx: -13%; HT1080NT lethal: -20%; DT40 TDP1 no CPT: inconclusive; TDP1 cell CPT: -110%; IL1B secr inh: -18

Results for COc1cc(CNc2ccc3[nH]c(=O)[nH]c3c2)cc(Cl)c1OCc1ccccc1F ?
DT40 TDP1 no CPT: 8.2µM*; TDP1 cell CPT: 12µM*

What do the screens show for `O=C1NN(c2ccccc2)C(=O)/C1=C/c1ccc(-c2ccc(Cl)c(C(=O)O)c2)o1`?
HT1080 IDH1KD tx: -8%; HT1080NT lethal: -13%; DT40 TDP1 no CPT: -1%; TDP1 cell CPT: 2%; IL1B secr inh: 47

How did O=C(CCc1nnc(CCCCc2ccccc2)o1)NCCC1CCCCO1 (stereo unspecified) do in these assays?
HT1080 IDH1KD tx: 3%; HT1080NT lethal: 9%; DT40 TDP1 no CPT: inconclusive; TDP1 cell CPT: -15%; IL1B secr inh: 14
